Source: PubChem
In the library only some 13% were active in any assay of this set; here they are far more common.
HCV inh: qHTS Assay for Inhibitors of Hepatitis C Virus (HCV) | Huh7.5.1 HCVcc-Cre infection, luciferase reporter, 44 h | Potency, µM (titrated, usually from 41.8 µM), for the others: top-dose activity change, negative = inhibition, usual class: inhibitors | 340,000 compounds, 3.4% hits | AID 651820, 2012; note: potency is the fitted concentration of half-maximal effect
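A cell-based infection assay in which seeded cells (1,000 per well) receive test compound after 4 h, are inoculated with HCVcc-Cre at approximately 0.5 moi, and are incubated 44 h before luminescence detection.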
HCMV inh: qHTS Assay for inhibitors of the human cytomegalovirus (HCMV); HFF cells, HCMV-luciferase reporter, 72 h; stronger effect = lower value; activity change, negative = inhibition, % at 57.5 µM; 410,000 compounds, 4.5% hits; AID 1259415, 2018; in the data active = activity change below about -60%; inconclusive = no clear call, values can overlap the other calls; inactive = above about -39%
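Inhibition of viral replication was scored as loss of reporter luminescence in HFFs infected with HCMV-luciferase (MOI 1 PFU/cell) for 72 h; compounds tested at 2 doses, normalized to buffer and Salinomycin controls.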
Pf growth 48h: Primary qHTS for delayed death inhibitors of the malarial parasite plastid, 48 hour incubation; Potency, µM (doses to about 28.7 µM), for the others: at the top dose activity change, negative = inhibition, hits mostly inhibitors; 310,000 compounds, 5.9% hits; AID 504832, 2011; P. falciparum luciferase growth in erythrocytes, 48 h; note: potency is the fitted concentration of half-maximal effect
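A one-generation exposure of luciferase-tagged malaria parasites in RPMI 1640/Albumax erythrocyte culture, 37 C and 5% CO2. Inhibition is inferred from decreased luminescence after adding detection reagent.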
Pf growth 96h: Primary qHTS for delayed death inhibitors of the malarial parasite plastid, 96 hour incubation. P. falciparum luciferase reporter growth, 96 h. AID 504834, 2011. 320,000 compounds, 6.9% hits. Potency, µM (doses to about 28.7 µM), for the others: at the top dose activity change, negative = inhibition, actives largely listed as inhibitors; note: potency is the fitted concentration of half-maximal effect
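P. falciparum expressing integrated firefly luciferase grown in erythrocytes (2% hematocrit, 0.05% parasitemia final) with compounds for 96 hours at 37 C, 5% CO2. Growth inhibition read as loss of luminescence after adding luciferase detection reagent.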
* marks the source's active call; other numbers are inactive results; u = inconclusive; x = not tested or not shown; ! = not confirmed by another sample; [ ] = another dose, or the depositor's remark. Unless noted, calls come from the whole dose curve; as a rule, active = well fitted inhibition curve with a large enough effect; inconclusive = small, poorly fitted or top-dose-only effect, or another doubt; inactive = no such curve, though single readings can be large or run the other way. % is set by controls: 0 for no effect and ±100 for the full control effect.

SMILES | HCV inh | HCMV inh | Pf growth 48h | Pf growth 96h
CCS(=O)(=O)N1CC(=O)N(c2ccc(C)c(C)c2)C(C)(C(=O)NC2CCCCC2)C1 (centres undefined) | x | 0.0 | x | x
COCCNc1nnc(Cc2ccc(Cl)cc2)c(=O)[nH]1 | -1.2% | u | 8.8%[0.00184 µM] | -5.6%
CCCCCCC(=O)N(O)C1CC(=O)N(c2ccc(F)cc2)C1=O (centres undefined) | 10.4% | 116.5 | 4.65µM* | 9.28µM*
COc1cc(NC(=O)Cn2c(=O)n(-c3ccccc3)c(=O)c3c4c(sc32)CCCC4)cc(OC)c1 | x | 8.4 | x | x
COc1cc(OC)cc(N2C(=O)CSCC2=O)c1 | 16.5% | 43.0 | 2.62µM* | 25.5%
COC(=O)Nc1ccc(S(=O)(=O)N2CCCc3ccccc32)cc1 | 3.16µM* | -61.6* | u | 38.7%
COc1ccc(C)cc1NC(=O)N1CCN(S(=O)(=O)c2ccc3c(ccn3C)c2)CC1 | x | 13.2 | x | x
COC(=O)CSc1nc2cc(Cl)ccc2c(=O)n1C1CCCC1 | -18.5% | 86.2 | -2.0% | u
C=CCn1c(O)c(N=Nc2c(C)n(C)n(-c3ccccc3)c2=O)c(=O)[nH]c1=S | -3.9% | -15.6 | -21.5% | 6.57µM*
O=C1NC2=C(C(=O)CCC2)C(c2cccc([N+](=O)[O-])c2)N1 (centres undefined) | 16.2% | 20.9 | -6.0% | u
Cc1nc2nc(SCC(=O)NC3CCC(C)CC3)nn2c(C)c1Cc1ccccc1 (centres undefined) | x | 3.5 | x | x
CNc1snc(C)c1C(=O)OCC(=O)c1ccc(Cl)cc1 | u | 0.0 | u | u
O=C(N[C@@H](Cc1ccccc1)C(=O)N[C@@H](Cc1ccccc1)C(=O)O)OCc1ccccc1 | 2.3% | 5.8 | 12.6% | 0.0%
Cc1cc(NC(=O)c2cc([N+](=O)[O-])ccc2Cl)no1 | 12.3% | -32.5 | u | -21.1%
Cn1c(C(=O)O)c(C=O)c2ccccc21 | -4.0% | -16.0 | 5.4% | 10.4µM*
COc1ccc(NC(=O)c2c(NCc3ccc(C)o3)sc3c2CCC(C)C3)cc1 (centres undefined) | x | -9.0 | x | x
NC(=O)CSc1nc2cc(Cl)ccc2c(=O)n1C1CCCCC1 | 11.2µM* | -14.5 | -5.2% | u
COc1cccc2c1C(=O)c1c(O)c3c(c(O)c1C2=O)CC(O)(C(C)=O)CC3OC1CC(O)C(O)C(C)O1 (centres undefined) | u | -100.7* | x | x
CN1CCCN(Cc2ccc(Cl)cc2Cl)CC1 | u | -32.1 | x | -26.3%
CC1Sc2n(c3ccccc3[n+]2C)N=C1c1ccccc1 (centres undefined) | -17.4% | -96.6* | 0.928µM* | -102.1%
Cc1noc(C)c1S(=O)(=O)NC(=O)C1(C)CCN1C(=O)C1(c2ccc(Cl)cc2)CC1 (centres undefined) | x | 2.5 | x | x
O=S(=O)(c1cc(Br)ccc1Br)N1CCC(c2noc3ccccc23)CC1 | x | -9.3 | x | x
O=C(CCN1CCN(C(c2ccccc2)c2ccccc2)CC1)N/N=C/c1ccc(O)cc1 | u | -32.5 | u | u
COc1ccc(-c2csc(=Nc3ccccc3)n2CCO)cc1F | x | -8.3 | x | x
O=c1oc2c(CN3CCOCC3)c(O)c(Cl)cc2c2c1CCC2 | x | -24.7 | 1.04µM* | 2.3%
SMILES | HCV inh | HCMV inh | Pf growth 48h | Pf growth 96h
Cc1nn(CCCC(=O)NCc2ccccc2)c(=O)c2c1sc1ccccc12 | x | -33.2 | x | x
O=C(c1nn2c(C(F)(F)F)cc(-c3ccco3)nc2c1Br)N1CCCc2ccccc21 | 12.6µM*! | -17.1 | u | 37.5%
Cc1ccc(NC(=O)CN(C)C(=O)c2sc3cc(Cl)ccc3c2Cl)cc1 | -3.9%[8.37 µM] | -17.7 | 29.2% | 2.2%
COc1cc(C2c3cc4c(cc3C(O)C3COCC23)OCO4)cc(OC)c1OC (centres undefined) | u | 19.3 | x | x
COc1ccc(NC(=O)CN2C(=O)NC(c3ccccc3)(c3ccccc3)C2=O)cc1 | u | -17.3 | -19.9% | 27.2%
Cc1oc2c(c(C)cc3oc(=O)c(CC(=O)NCCc4ccc(Cl)cc4)c(C)c32)c1C | x | -23.3 | x | x
Cc1ccc(OC(=O)c2cc(-c3ccc4c(c3)OCCO4)on2)c(C)c1 | x | -18.1 | x | x
CCOC(=O)c1cc2c(=O)n3ccccc3nc2n(CC2CCCO2)c1=NC(=O)c1ccc(OC)cc1OC (centres undefined) | x | 7.9 | x | x
O=S(=O)(c1cccc(F)c1)N1CCN(C(=S)NCc2ccccc2)CC1 | 8.6% | -13.6 | 3.7µM* | u
COc1ccc(C(=O)Nc2cccc(-c3cn4ccsc4n3)c2)c(OC)c1 | x | -37.1 | x | x
O=C(CSc1nc(C2CC2)nc2ccccc12)Nc1ccccc1Cl | 7.7% | 4.0 | 8.6% | -18.4%
C=CC[C@H](CC(=O)N(CCO)Cc1ccccc1)C(=O)N[C@@H](COC(=O)[C@@H](CC=C)Cc1ccc(F)cc1)Cc1c[nH]c2ccccc12 | 22.4µM* | 31.6 | x | x
O=S(=O)(c1ccc(-c2csc(=Nc3ccc(OC(F)(F)Cl)cc3)n2CCCO)cc1)N1CCCC1 | x | -100.4* | x | x
CC(C)OC(=O)c1nn2c(C(F)(F)F)cc(-c3ccc(Br)o3)nc2c1Br | -1.8% | -16.4 | -7.2% | 32.9%
Cc1cc(N/N=C/c2ccc(O)cc2O)nc(-c2ccccc2O)n1 | u | x | 2.62µM* | u
CCc1cc(-c2n[nH]c(C)c2-c2nc3ccccc3s2)c(O)cc1OCC(=O)NN | 12.0% | 106.1 | 5.22µM* | 16.9%
COc1cc2c(cc1OC)C(c1cccc([N+](=O)[O-])c1)NC(=O)C2 (centres undefined) | -3.8% | -17.8 | 3.9% | 6.57µM*
O=C(NC(=S)N1CCN(C/C=C/c2ccccc2)CC1)c1ccc(F)cc1 | u | -36.3 | 10.4µM* | u
COc1ccc(C2(c3ccc(OC)cc3)NC(=O)N(CC(=O)NC(C)C)C2=O)cc1 | 2.3% | 45.9 | 22.6% | 9.3%
N=c1c2c(n(Cc3ccc(Cl)cc3Cl)c3c1CCC3)CCCC2 | 10µM* | x | 0.185µM* | x
OC(COCc1ccc(Cl)cc1)CN1CC=C(c2ccccc2)CC1 (centres undefined) | -4.5% | -33.2 | 9.28µM* | 3.29µM*
C/C(=C\C(=O)c1ccccc1)Nc1ccc2c(c1)OCO2 | 3.16µM* | 36.6 | 167.2% | u
COc1ccc(/C=N/NC(=O)NC23CC4CC(CC(C4)C2)C3)c(OC)c1 | u | -2.1 | 8.28µM* | u
COC(=O)[C@]1(C)N[C@H](c2ccc(-c3ccc(OC)cc3)cc2)[C@@H]2C(=O)N(C)C(=O)[C@@H]21 | 17.6% | -4.0 | x | x
Cc1nc(-c2ccccn2)nc(SCC(=O)c2ccccc2)c1Cl | -74.4% | -82.3* | 14.7µM* | 5.22µM*
CCC(Sc1nc(C)cc(C)n1)C(=O)NC1=NN=C(c2ccc(C)cc2)CS1 (centres undefined) | u | -105.5* | u | 10.4µM*
CC1CC2(C)Oc3ccccc3CC2C(C)C1CNCCCN(C)C (centres undefined) | u | -98.5* | u | u
COc1ccc(-c2cc(C(=O)N3CCN(c4ccccc4O)CC3)c3ccccc3n2)cc1OC | u | 2.2 | 2.08µM* | 2.62µM*
COc1ccc(C2=Nn3c([n+](C)c4ccccc43)SC2)cc1 | 2.24µM* | -81.4* | 0.828µM* | -23.0%
COc1ccc(NC(=O)C(CCCCNC(=O)OC(C)(C)C)NC(=O)OCc2ccccc2)cc1 (centres undefined) | 0.9% | -17.9 | u | 0.586µM*
